# Results filed as inconclusive are left out. Values without a mark were called inactive. The source made the active and inactive calls. The call rests on the fitted dose curve; in most records, active means well fitted inhibition curve with a large enough effect; inconclusive means small, poorly fitted or top-dose-only effect; inactive means no such curve, though single readings can be large or run the other way.
# Test system: Zika virus NS2B-NS3 protease (linked construct)
# Assay: Primary screen NINDS Rhodamine qHTS for Zika virus inhibitors (AID 1347160); further: nearly all actives have a fitted effect of over 55% in size
# Conditions: purified NS2B-NS3 protease, Rhodamine110 substrate fluorescence; series mostly up to 33.1 µM; activity change, negative = inhibition: at the top concentration
# In short: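 Kinetic fluorescence (Ex 480 nm, Em 540 nm) over 15 min with 1.5 microM Rhodamine110 peptide and 25 nM linked protease.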
# On the % scale 0 is the no-effect control and ±100 the full control effect.
Structure (SMILES),"activity change, negative = inhibition",outcome
OC[C@@]1(O)CO[C@@H](OC[C@H]2O[C@@H](OCc3ccccc3)[C@H](O)[C@@H](O)[C@@H]2O)[C@@H]1O,8.54%,–
COc1cnc(-n2cnc(C)n2)c2[nH]cc(C(=O)C(=O)N3CCN(C(=O)c4ccccc4)CC3)c12,–,inactive
Cc1ccc(-n2nc(C(C)(C)C)cc2NC(=O)Nc2cc(COc3cccnc3)[nH]n2)cc1,–,inactive
C=C1CCC2[C@](C)(CCC[C@]2(C)C(=O)O)[C@H]1CC/C(C)=C/C(=O)OC (stereo not given in full),-0.689%,–
C=C1CCC2C(C)(C(=O)OC)CCCC2(C)C1CCC1=CCOC1=O (stereo not given),4.74%,–
CCc1cccc2c3c([nH]c12)[C@@](CC)(CC(=O)O)OCC3,22.4% [at 57.1 µM],–
CC(=O)OC1C(CO)OC(O[C@H]2[C@H](OC(=O)[C@]34CCC(C)(C)C[C@H]3C3=CCC5[C@@]6(C)CC[C@H](O[C@@H]7O[C@H](C(=O)O)[C@@H](O)[C@H](O[C@@H]8OC[C@@H](O)[C@H](O)[C@H]8O)[C@H]7O[C@@H]7O[C@H](CO)[C@H](O)[C@H](O)[C@H]7O)[C@@](C)(C=O)C6CC[C@@]5(C)[C@]3(C)C[C@H]4O)O[C@H](C)[C@H](OC3OC(C)C(OC4OCC(O)C(O)C4O)C(O)C3O)[C@@H]2O)C(O)C1O (stereo not given in full),4.85% [at 10.7 µM],–
CCCC1=CC2=C(CO1)C(=O)C(C)(O)C(OC(=O)c1c(C)cc(OC)cc1O)C2 (stereo not given),-21.3%,–
CC1(C)C=Cc2c(ccc3c2N=C2C(C)(C)[C@@H]4C[C@]56CCCN5C(=O)[C@@]4(C[C@]23O)NC6=O)O1,10.8%,–
COC(=O)c1c(CC=C(C)C)c(OC2OC(CO)C(O)C(O)C2O)c2ccccc2c1OC1OC(CO)C(O)C(O)C1O (stereo not given),12.4% [at 15.1 µM],–
